# Screening data deposited in PubChem BioAssay by several laboratories.
# Hits are enriched below; roughly 3.4% of the tested compounds scored in any of these assays.
# SMARCA2 activ: SMARCA2 function activation, primary screen; activation, % at 9.1 µM; AID 652017; hit rate 1% among 370,000; MG213 cells, MMTV-luciferase reporter, dexamethasone, overnight; in the data active = activation above about 7.8%;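 note: 0% = vehicle wells and 100% = reference activator wells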
# FXN GAA850 act: increases GAA850 frataxin promoter reporter activity. HEK293 lucGAA850 FXN promoter luciferase reporter, 24 h; percent of 10 µM SAHA response. activation, % at 6 µM. hit rate 0.56% among 360,000. AID 540364;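 active = activation above the average of all compounds screened plus 3 SD, cutoff fixed separately per campaign, cut at about 7.5% in these data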;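 note: 0% = DMSO wells and 100% = 10 µM SAHA wells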
# Cardio protect: protects H9c2 cardiomyocytes from peroxide injury. protection from H2O2 cell death, % at 20 µM. hit rate 0.63% among 360,000. AID 588492. H2O2 injury protection, ATPLite, 2 h;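 active = compounds giving at least 50% protection of heart cells from peroxide-induced death in the single-dose screen, raw or plate-pattern-corrected value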;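 note: 0% = DMSO wells with peroxide and 100% = DMSO wells without peroxide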
# Gli-Sufu antag: blocks Gli-Sufu signaling in a luciferase reporter; Sufu-KO-LIGHT fibroblasts, Gli luciferase reporter luminescence; inhibition, % at 5 µM; hit rate 0.74% among 340,000; AID 588413;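 active = inhibition above about 55%, limit read from the data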;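 note: 0% = DMSO-treated cells and 100% = wells with medium but no cells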
# GalR3 antagonist: blocks the human galanin receptor 3. O60755. HEK293 GalR3-CNG cAMP membrane potential fluorescence; galR3 body fused to GalR1 C-terminus. inhibition, % at 3 µM. hit rate 0.44% among 360,000;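 active = inhibition above the screen-wide average plus 3 SD, cut at about 13% in these data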;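 note: forskolin and galanin both at EC90 stimulate the cells; cAMP rise reported by CNG channel membrane potential dye signal; 0% = forskolin plus galanin with DMSO and 100% = forskolin alone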
# Target sequence (O60755 1-299 limits assumed): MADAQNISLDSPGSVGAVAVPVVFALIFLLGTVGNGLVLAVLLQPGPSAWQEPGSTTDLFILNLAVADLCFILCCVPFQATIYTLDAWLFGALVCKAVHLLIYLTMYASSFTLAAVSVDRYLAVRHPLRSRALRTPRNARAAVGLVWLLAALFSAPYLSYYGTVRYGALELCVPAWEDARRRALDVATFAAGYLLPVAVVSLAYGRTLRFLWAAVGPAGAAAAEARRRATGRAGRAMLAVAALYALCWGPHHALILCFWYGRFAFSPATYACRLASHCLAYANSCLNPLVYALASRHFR
# NR2F2 inh: inhibitors of human COUP-TFII (NR2F2); HEK293T NGFI-A luciferase reporter, luminescence; inhibition, % at 8.6 µM; hit rate 0.7% among 370,000; AID 686940; P24468;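 active = inhibition above a per-plate cutoff, mean inhibition of test wells between control levels plus 3 SD, cut at about 38% in these data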;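 note: cells cotransfected with COUP-TFII expression vector driving the NGFI-A reporter; 0% = median of COUP-TF2 test wells and 100% = reporter-only cells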
# Target sequence (P24468 whole entry, looked up): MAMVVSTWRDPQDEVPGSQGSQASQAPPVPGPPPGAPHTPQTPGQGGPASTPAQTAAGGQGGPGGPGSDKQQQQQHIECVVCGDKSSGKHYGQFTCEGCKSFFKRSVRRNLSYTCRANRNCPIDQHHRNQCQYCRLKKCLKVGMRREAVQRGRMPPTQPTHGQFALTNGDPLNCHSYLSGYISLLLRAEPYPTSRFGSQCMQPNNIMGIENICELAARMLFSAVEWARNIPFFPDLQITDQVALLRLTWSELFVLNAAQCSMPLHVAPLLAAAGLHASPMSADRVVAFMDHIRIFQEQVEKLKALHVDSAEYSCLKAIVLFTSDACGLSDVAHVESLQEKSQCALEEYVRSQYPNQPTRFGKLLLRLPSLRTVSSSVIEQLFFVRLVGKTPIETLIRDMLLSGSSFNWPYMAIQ
# VP16 Luc counter: VP16 inhibition counter-screen for COUP-TFII. hit rate 25% among 2,500. shares compounds with NR2F2 inh. HEK293 Gal4-VP16 luciferase reporter, luminescence. inhibition, % at 8.5 µM. AID 687007; in the data active = inhibition above about 13%
# COUP-TFII conf: COUP-TFII (NR2F2) inhibition, confirmation assay. shares compounds with NR2F2 inh. HEK293 NGFI-A luciferase reporter, luminescence. inhibition, % at 8.5 µM. hit rate 45% among 2,500. AID 687008;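 active = mean inhibition over three repeats above a set limit taken from the earlier primary screen, cut at about 38% in these data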;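 note: 100% = cells given the luciferase reporter alone without the COUP-TF2 vector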
# An asterisk follows results filed as active; x = no result given; ! = not confirmed by another sample.
SMILES,SMARCA2 activ,FXN GAA850 act,Cardio protect,Gli-Sufu antag,GalR3 antagonist,NR2F2 inh,VP16 Luc counter,COUP-TFII conf
CCCNC(=O)c1n[nH]c(=O)c2ccccc12,1.3,1.7,31.6,0.1,0.4,-1.0,x,x
C/C(=N/NC(=O)c1ccc(C)s1)c1ccncc1,1.1,4.1,4.2,-34.9,-2.6,-44.1,x,x
CC(=O)c1cccc(N=c2scc(-c3ccc(S(=O)(=O)N4CCOCC4)cc3)n2CCO)c1,-7.5,-7.9,-18.4,39.3,114.2*,59.9*,3.9,64.5*
COc1ccc(S(=O)(=O)N2CCCCC2)cc1NC(=O)CNc1ccc(F)cc1C,2.2,-1.4,-7.3,-1.6,-5.0,5.6,x,x
COCCc1ccc(OC2(C)CCN(Cc3cccn3-c3nccs3)C2)cc1 (centres undefined),-5.4,1.3,1.9,x,2.1,-7.7,x,x
Cc1ccc(C(=O)O/N=C(\N)c2ccccn2)c(Cl)c1,-8.4,-11.9,-16.8,48.0,-9.0,78.5*,19.8*,46.9*
CCOC(=O)C1CCN(c2cc(C)nc3ccc(OC)cc23)CC1,0.1,-1.6,-8.0,35.4,-7.8,42.0*,1.8,7.1
C[C@H](CO)N1C[C@H](C)[C@@H](CN(C)C(=O)Nc2ccnc(N3CCOCC3)c2)OCc2cn(nn2)CCCC1=O,-1.1,x,x,x,-6.7,-13.2,x,x
Cc1nn(CC2CC2)c(=O)n1-c1ccccc1F,-2.6,1.3,-4.8,-26.2,-0.9,-1.8,x,x
CCN(CC)S(=O)(=O)c1cc(NC(=O)C(=O)c2c(-c3ccccc3)cc3ccccn23)ccc1C,-3.0,-1.3,0.7,24.2,-5.4,39.4*,11.7,18.3
c1ccc2cc3[nH]c(CNc4nc(N5CCOCC5)nc5c4ncn5-c4ccsc4)nc3cc2c1,x,x,x,x,x,63.3*,12.0,41.7*
COc1ccc(CNC(=O)c2cc(S(=O)(=O)N3CCCCC3)ccc2Cl)cc1OC,-8.8,-1.3,-10.8,13.2,-4.5,51.2*,2.0,33.4
CCc1nnc(N/N=C/c2c(C)[nH]c3ccccc23)n1N,-13.9,-0.4,3.2,-1.5,-5.1,52.5*,-0.6,-0.7
Cc1nccn1CCOc1ccccc1Cl,-3.4,0.4,-0.1,x,4.8,68.3*,2.2,7.9
COC(=O)C1CN(CC(C)C)CCS(=O)(=O)N1Cc1ccc(Cl)cc1 (centres undefined),4.4,x,x,x,x,-18.7,x,x
COc1ccc(S(=O)(=O)NC2CC(C)(C)NC(C)(C)C2)c2ccccc12,-1.0,-0.8,1.6,10.9,-2.0,-8.0,x,x
Cc1cc(C(=O)COC(=O)c2ccccc2O)c(C)n1Cc1cccs1,-10.4,-18.8,-20.8,80.7*,-8.2,96.6*,81.0*,104.4*
Cn1c(O)c(/C=C2\C=Nc3ccccc32)sc1=Nc1ccc(C(=O)O)cc1,0.8,1.6,5.0,-27.6,-6.4,-11.4,x,x
OC(c1ccccc1)c1nc(-c2ccc(F)c(Cl)c2)cs1 (centres undefined),1.8,2.3,-5.4,x,-6.7,-38.5,x,x
Cc1ccc2[nH]c3c(NCc4ccccc4)ncnc3c2c1,-4.4,x,x,22.0,-1.1,48.2*,-59.1,-18.3
CN(C)c1ccc(C=C2SC(=S)N(Cc3ccco3)C2=O)cc1,-2.8,0.0,-0.7,x,-4.7,39.5*,-18.4,-1.5
CC(C)CCNc1nc(-c2ccco2)c2c(c1C#N)CCCC2,1.1,1.6,-15.0,2.9,6.3,7.2,x,x
Cc1cccc(NC(=O)CN2CCN(C(=O)CNC(=O)c3ccc(-c4ccccc4)cc3)CC2)c1C,-9.1,-5.7,-4.7,x,-6.1,55.1*,-7.6,16.0
CCN1/C(=C/C(C)=C/c2sc3ccccc3[n+]2CC)Sc2ccccc21,-4.5,-12.4,-29.5,90.3*,-5.0,71.9*!,25.6*,74.4*
Nc1ccc(N=Nc2ccccc2)c2ccccc12,2.1,2.8,-3.2,20.7,-8.6,-33.0,x,x
SMILES,SMARCA2 activ,FXN GAA850 act,Cardio protect,Gli-Sufu antag,GalR3 antagonist,NR2F2 inh,VP16 Luc counter,COUP-TFII conf
C/C(=N\Nc1ccccn1)c1ccc(C#N)cc1,1.9,0.7,6.0,-7.9,-0.6,-10.1,x,x
CCOC1CCCc2oc(-c3ccsc3)c(-c3cnc(OC)nc3)c21 (centres undefined),-3.4,x,x,x,-7.4,1.0,x,x
CN(CC(=O)Nc1cccc([N+](=O)[O-])c1)S(=O)(=O)c1ccccc1,-2.4,1.6,-3.9,-6.2,-5.4,-20.6,x,x
CCOC(=O)Oc1c(OC)cc(C(=O)O[C@@H]2C[C@@H]3CN4CCc5c([nH]c6cc(OC)ccc56)[C@H]4C[C@@H]3[C@H](C(=O)OC)[C@H]2OC)cc1OC,-5.4,-7.0,-26.1,6.7,0.2,49.5*,-11.5,42.7*
CCNC(=O)NC(=O)C(C)OC(=O)c1oc2ccc(OC)cc2c1C (centres undefined),4.9,-0.8,0.7,4.0,-3.0,6.8,x,x
Cc1oc(-c2ccc3c(c2)OCCO3)cc1C(=O)O,-9.5,-7.2,-4.4,34.5,-1.3,52.0*,-123.7,10.3
N=c1ccn(Cc2ccc(Cl)cc2)cc1,-1.9,-0.3,-9.6,31.2,-0.1,31.9,x,x
Cc1ncccc1C(=O)N1CCCC(c2cc(C(=O)Nc3ccc(C(C)(C)C)cc3)no2)C1 (centres undefined),-4.5,-0.5,-6.5,x,-6.0,40.0*,-11.1,-4.8
CC(C)(C)c1ccc(OCCC(=O)OCC(=O)NC2CC2)cc1,-7.0,-1.6,-5.3,6.8,-4.3,42.8*,16.8*,3.6
O=C(Nc1cc(Cl)ccc1Oc1ccccc1)c1ccc(F)cc1,-3.3,1.2,-1.6,1.3,-2.5,9.0,x,x
CN(C)c1ccc(/C=C/c2cc[n+](C)cc2)cc1,-4.4,-3.2,-23.7,69.7*,2.5,41.0*,-15.3,14.8
c1ccc(CN2CCN(c3ncnc4sccc34)CC2)cc1,x,x,x,x,x,71.2*,0.2,50.1*
CC(=O)Nc1ccc(S(=O)(=O)N2CCN=C2SCc2cccc(C)c2)cc1,-2.1,0.4,-10.4,-0.9,-1.0,6.6,x,x
Nc1nc(SCC(=O)NCCCO)nc2sc3c(c12)CCC3,-2.2,-0.9,4.8,0.8,-4.0,-3.6,x,x
CCC(C)Oc1ccc(C(=O)Nc2ccc(CN3CCOCC3)cc2)cc1 (centres undefined),-2.2,0.7,-4.7,5.5,-9.8,40.0*,-15.9,12.3
CC(=O)c1cc(-c2cnn(Cc3ccccc3)c2)c(=O)n2c1CCC2,3.3,x,x,x,x,0.6,x,x
CCN(Cc1cccs1)c1ncnc2ccc(-c3ccc4c(c3)OCO4)cc12,x,x,x,x,x,5.8,x,x
